Hit rate of the full screen: of about 5,500 compounds, about 2,000 (36%) were called active. Roughly 18% stayed inconclusive and do not appear here. No stated cut-off is given here; in the data, active means normalized growth mostly below about 0.91 (no sharp cut-off); inconclusive means no clear call, values can overlap the other calls; inactive means mostly above about 0.92. The list shows a part of the results.
Assay: chemical genetic growth profiling, strain panel (AID 1159580);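 further: tested at 20 µM; growth read once vehicle control cultures reached saturation at 30 °C; 1 = growth at the plate median or of vehicle wells; lower values mean less growth of the strain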
Conditions: S. cerevisiae deletion strains, growth OD

Measured: normalized growth

COC(=O)[C@@H](N)CCCN=C(N)N[N+](=O)[O-]
inactive: locus YAL013W, strain DEP1, hits give low values 0.999 | locus YAL040C, strain CLN3, hits give low values 1 | locus YCL061C, strain MRC1 (second series), hits give low values 1 | locus YDR150W, strain NUM1, hits give low values 1.01 | locus YDR363W, strain ESC2, hits give low values 1.01 | locus YER002W, strain NOP16, hits give low values 0.991 | locus YGR078C, strain PAC10, hits give low values 1.01 | locus YMR307W, strain GAS1, hits give low values 0.986 | locus YNL175C, strain NOP13, hits give low values 1 | locus YNL197C, strain WHI3, hits give low values 0.994 | locus YNL224C, strain SQS1, hits give low values 1 | locus YNL322C, strain KRE1, hits give low values 1.02 | locus YOR083W, strain WHI5 (second series), hits give low values 1
